From PubChem
Compounds with a hit are over-represented: about 3.4% of the library has one in this group of screens.
HGIII-sPLA2 inh – Blocks human group III sPLA2 activity; Q9NZ20; QFRET BODIPY PC-A2 liposome hydrolysis, fluorescence; inhibition, % at 12.2 µM; 370,000 tested, 0.56% active; AID 743126;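 active = inhibition above mean plus 3 SD of compounds lying within the high and low control bounds, cut at about 19% in these data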
proKLK7 act – activates the human kallikrein-7 zymogen. purified proKLK7, EDANS-DABCYL substrate fluorescence; 100% is mature enzyme control, 0% vehicle. activation, % at 7 µM. 370,000 tested, 0.9% active;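 active = activation above the mean of all tested compounds plus 3 SD, computed per campaign excluding outliers beyond control limits, cut at about 13% in these data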
PLC-beta3 inh – blocks human PLC-beta3 enzyme activity. Q01970. Purified PLC-beta3, fluorogenic substrate, fluorescence. inhibition, % at 12.2 µM. 370,000 tested, 0.18% active; in the data active = inhibition above about 11%
ADAM17 inh – inhibitors of human ADAM17; inhibition, % at 6.95 µM; recombinant ADAM17, EDANS/DABCYL FRET peptide cleavage; P78536; 370,000 tested, 0.83% active; AID 720648;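 active = inhibition above the mean of compounds lying between control limits plus 3 SD, set per campaign, cut at about 8.5% in these data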
ADAM10 inh – ADAM10 inhibition, QFRET primary screen | 370,000 tested, 0.62% active | recombinant ADAM10, EDANS/DABCYL FRET peptide cleavage, 3 h | inhibition, % at 7 µM;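 active = inhibition above a per-campaign cutoff equal to the mean of compounds falling between control-based bounds plus 3 SD, cut at about 20% in these data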
PLCg1 inh – blocks human PLC-gamma1 enzyme activity; purified PLC-gamma1, fluorogenic substrate, fluorescence; inhibition, % at 12.2 µM; 370,000 tested, 0.84% active; AID 720700; P19174; in the data active = inhibition above about 9.5%
KLK7 act conf – proKLK7 activation, confirmation. activation, % at 7 µM. 3,200 tested, 68% active. shares compounds with proKLK7 act. purified proKLK7, EDANS-DABCYL substrate fluorescence; scaled: vehicle 0, mature enzyme 100;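 active = activation, as change over the incubation, above the mean of all tested compounds plus 3 SD, cut at about 13% in these data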
EDANS-DABCYL int – fluorescence interference counter-screen for KLK7 activators; shares compounds with proKLK7 act; EDANS-DABCYL substrate fluorescence interference, no enzyme, 4 h; solvent 0%, active enzyme control 100%; activation, % at 7 µM; 3,200 tested, 80% active;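 active = activation above the all-compound mean plus 3 SD, ignoring values outside control-based bounds, cut at about 4.8% in these data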;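 note: value is the 4 h activation minus the activation read at time zero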
Hits are given with their value; 0 = inactive; - = no result shown.

SMILES	HGIII-sPLA2 inh	proKLK7 act	PLC-beta3 inh	ADAM17 inh	ADAM10 inh	PLCg1 inh	KLK7 act conf	EDANS-DABCYL int
Cn1c(SCC(=O)Nc2ccccc2-c2ccccc2)nnc1-c1ccccc1	0	0	0	0	0	0	-	-
CC(Nc1nc(-c2ccc(F)cc2)cs1)c1nc2cc(Cl)c(N3CCCCC3)cc2n1CCOCCO (stereo not given)	0	0	0	0	0	0	-	-
COc1ccc2oc(-c3ccco3)cc(=O)c2c1	0	57	0	0	0	0	74	71
CCCN(CCC)CCNC(=O)CCC(=O)Nc1ccc2nc(N3CCOCC3)cc(C)c2c1	0	57.4	0	0	0	0	153.1	144.1
CCN(CC)Cc1c(O)ccc2c(-c3ccccc3)cc(=O)oc12	0	22	0	0	0	0	23	29
Cc1ccccc1CS(=O)(=O)Cc1ccc(C(=O)Nc2cccc(C)c2C)o1	0	0	0	0	0	0	-	-
CCN(CC)Cc1c(O)c(Cl)cc2c(C)cc(=O)oc12	0	53	0	0	0	0	73	66
O=C1[C@H]2C[C@@]3(n4ccc5ccccc54)c4ccccc4N(S(=O)(=O)c4ccccc4)[C@H]3N2C(=O)CN1Cc1ccccc1	0	0	0	0	0	0	-	-
Nc1nc2c(C(=O)N3CCCC3)nnn2c2ccccc12	0	19	0	0	0	0	22	20
CC1(C)CC(=O)c2cc(OCC(=O)NCCCN3CCN(c4ccc(F)cc4)CC3)ccc2O1	0	17	0	0	0	0	0	0
Cc1cc(N2CCN(C)CC2)n2cc(-c3ccc(F)cc3)nc2n1	0	32	0	0	0	0	0	6.5
CN(C)c1nc(N)c2nccnc2n1	0	21	0	0	0	0	0	0
CCn1c(N)nc2c1c(=O)n(C)c(=O)n2C	0	0	0	0	0	0	-	-
CS(=O)(=O)N(CC(=O)NCc1ccccc1)Cc1ccc(Cl)cc1	0	0	0	0	0	0	-	-
O=C(CC(SCCO)c1ccc2c(c1)OCO2)c1cccs1 (stereo not given)	0	14	0	0	0	0	26	27
COC(=O)c1nc2ccc(N3CCOCC3)cc2c(C)c1C(=O)OC	0	22	0	0	0	0	0	25
Cc1cc(C)c(C#N)c(SCC(=O)Nc2cc(C)on2)n1	0	15.7	0	0	0	0	102.5	109.0
C=CCN1C(=O)[C@H](CC(=O)NCc2ccc(OC)c(OC)c2)[C@@]2(C(=O)OCC)CCCC=C12	0	0	0	0	0	0	-	-
COc1cccc(C(=O)N(CCN2CCOCC2)Cc2ccc(OC)c(OC)c2)c1	0	0	0	0	0	0	-	-
Cc1ccc(S(=O)(=O)NC(CC(C)C)C(=O)Oc2ccc3c4c(c(=O)oc3c2)CCC4)cc1 (stereo not given)	0	49	0	0	0	0	90	77
COc1ccc(NC(=O)COc2coc(CN3CCCc4ccccc43)cc2=O)cc1	0	0	0	0	0	0	-	-
CC[C@@H]1C(c2ccccc2)=NN(c2ccc(Br)cc2)[C@H]1C(=O)N1CCOC1=O	0	28	0	0	0	0	0	0
COCc1c(C(=O)OCC(=O)c2c(N)n(CC(C)C)c(=O)n(C)c2=O)oc2ccccc12	0	0	0	0	0	0	-	-
CC(=O)Nc1ccc(NC(=S)NC(=O)c2ccc(-c3ccccc3)cc2)cc1	0	0	0	0	0	0	-	-
O=S(=O)(c1ccccc1)N1CCCc2nc(-c3ccc(F)cc3)ccc21	0	0	0	0	0	0	-	-
SMILES	HGIII-sPLA2 inh	proKLK7 act	PLC-beta3 inh	ADAM17 inh	ADAM10 inh	PLCg1 inh	KLK7 act conf	EDANS-DABCYL int
CCCN(CC(=O)Nc1ccccc1Br)CC(=O)Nc1ccc(F)c(F)c1F	0	0	0	0	0	0	-	-
Nc1ccc2nc(-c3ccccc3)sc2c1	0	63.2	0	0	0	0	62.8	68.0
Cc1cccc(C2=NN(c3ccccc3)[C@@H](C(=O)N3CCOC3=O)[C@@H]2c2ccc([N+](=O)[O-])cc2)c1	0	0	0	0	0	0	-	-
O=C(COC(=O)c1cc(Br)ccc1O)NNC(=O)c1cccs1	0	25	0	0	0	0	21	24
COc1ccc(-c2c(C)c3ccc(O)cc3oc2=O)cc1	0	82	0	0	0	0	73	83
CCCCN(CCCC)CCn1cnc2c([nH]c3ccc(OC)cc32)c1=O	0	0	0	0	0	0	-	-
CCn1c(/C=C/c2cc[n+](C)cc2)nc2ccccc21	0	57	0	0	0	0	59	62
Cc1ccc(CN2CCCCC(NC(=O)c3ccccc3C)C2=O)cc1 (stereo not given)	0	0	0	0	0	0	-	-
CCN1C(=O)c2cccc3c(S(=O)(=O)NCc4ccccc4)ccc1c23	0	34	0	0	0	0	0	0
CN(C)CCCNC(=O)C[C@H]1C[C@H](C(=O)N2CCCCC2)[C@@]2(CCc3ccccc3)c3[nH]c4cc(-c5ccco5)ccc4c3CCN2C1=O	0	46	0	0	0	0	41	52
COc1ccc(NC(=S)NC(NC(=O)c2cccc3ccccc23)C(Cl)(Cl)Cl)c([N+](=O)[O-])c1 (stereo not given)	0	0	0	0	0	0	-	-
Cc1ccc(NC(=O)Cn2cnc3ccccc32)cc1C	0	0	0	0	0	0	-	-
CC(=O)COc1ccc2c(C)c(C)c(=O)oc2c1	0	0	0	0	0	0	-	-
Cc1c(O)ccc2cc(S(=O)(=O)c3ccccc3)c(=O)oc12	0	45	0	0	0	0	70	73
CC(C)CC(=O)NC(=S)Nc1ccc(CN2CCOCC2)cc1	0	0	0	0	0	0	-	-
Cc1ccc(C(=O)NNC(=O)c2ccco2)cc1	0	0	0	0	0	0	-	-
COC(=O)[C@]12C[C@H](CC(=O)NCc3cccc4ccccc34)C(=O)N(CCC3=CCCCC3)C1=C[C@H](C(C)C)O[C@@H]2C1CC1	0	0	0	0	0	0	-	-
CN(C(=O)C1CCOC1)c1nnc(-c2cnccn2)s1 (stereo not given)	0	29	0	0	0	0	26	26
COc1ccc2nc(N3CCC(O)CC3)c(C#N)cc2c1	0	16	0	0	0	0	61	72
COCCCn1c(C(=O)NCCN2CCOCC2)cc2c(=O)n3ccccc3nc21	0	82.6	0	0	0	0	71.7	75.3
